Test results from PubChem BioAssay AID977607 (Broad Institute, 2014).
Out of some 1,500 compounds screened, about 460 (31%) were called active. Inconclusive results (about 1%) are left out.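 The calls were made as follows: active = curve reaches 40% activation over neutral controls at an AC40 no higher than the top valid tested concentration; inconclusive = no clear call, values can overlap the other calls; inactive = signal moving opposite to the expected increase, and the rest.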 Not all results are given here. Measured potencies and affinities stand elsewhere.

Assay: activators of glucose-dependent insulin secretion, dose response, cell-based, INS-1E, Gaussia luciferase, luminescence, cherry-pick, set 2 (AID 977607);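 also: 0% = median of the plate neutral control wells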
Details: INS-1E GLuc insulin secretion reporter, 2-3 h, active compounds read high; at 35 µM, 100% = signal doubled over neutral wells unless noted

Max activation, inactive:
NCCCNC(=S)NCCCN(Cc1ccc(Cl)cc1)c1ccc(Br)cn1 -16.7% [at 0.005 µM, 100% = signal doubled over neutral wells], Cc1cccc(-c2cc3nc4c(c(N5CCCC(O)C5)n3n2)CCC4)c1 (stereo unspecified) 36.7% [at 11 µM, 100% = signal doubled over neutral wells], Cn1c(=O)c2[nH]c(SCc3ccccn3)nc2n(C)c1=S -21.4% [at 11 µM, 100% = signal doubled over neutral wells], COc1ccc(C2=NOC(C(=O)NCc3ccccn3)C2)cc1OC (stereo unspecified) 31.6%, Fc1ccc(-c2csc3nnc(SCc4cccnc4)n23)cc1 18.4%, O=S1(=O)c2ccccc2OC(COCc2ccccc2)CN1C1CC1 (stereo unspecified) -28.4%, CCN(CC)C(=O)c1ccccc1NS(=O)(=O)c1ccc(C)cc1 -13.4% [at 0.0016 µM, 100% = signal doubled over neutral wells], Cn1c(N)c(C(c2ccccc2)c2c(N)n(C)c(=O)n(C)c2=O)c(=O)n(C)c1=O 17.9% [at 0.005 µM, 100% = signal doubled over neutral wells], CC(C)c1ccc(NC2CCCN(C(=O)c3cccnc3)C2)cc1 (stereo unspecified) -13.8% [at 0.42 µM, 100% = signal doubled over neutral wells], CCCc1nc(N)sc1C(=O)OCC -11.4% [at 1.2 µM, 100% = signal doubled over neutral wells], CCOC(=O)c1nc(-c2ccccc2)oc1N(C)C -16.2% [at 1.2 µM, 100% = signal doubled over neutral wells], Nc1nc(SCc2nc3scc(-c4ccccc4)c3c(=O)[nH]2)n[nH]1 50.6%, Cc1cc(C)n2ncc(-c3cccc(Br)c3)c2n1 -17% [at 0.0016 µM, 100% = signal doubled over neutral wells], O=c1cc(-c2cccc(Br)c2)nc(-c2ccccc2F)o1 -17.1% [at 11 µM, 100% = signal doubled over neutral wells], CC1CCc2nc(N)c(C#N)c(-c3ccncc3)c2C1 (stereo unspecified) 21.5%, Cc1nc(N)c(C#N)c(-c2cccnc2)c1-c1ccccc1 45.7% [at 11 µM, 100% = signal doubled over neutral wells], Cc1ccc(C(=O)n2nc(-c3cccnc3)nc2N)cc1 23.7%, N#Cc1c(-c2ccco2)cc(C2CC2)nc1N 25.6%, Cc1cccc(C)c1OCCCn1ccnc1 41% [at 0.046 µM, 100% = signal doubled over neutral wells], O=C(CC1SC2=NCCN2C1=O)Nc1ccc(Br)cc1 (stereo unspecified) -22.5% [at 0.42 µM, 100% = signal doubled over neutral wells], Cc1ccc(NC(=O)CN(C(=O)N2CCN(C)CC2)S(=O)(=O)c2ccc(C)cc2)cc1 -21.9% [at 1.2 µM, 100% = signal doubled over neutral wells], Cc1cc(S(=O)(=O)Nc2nc(CN3CCOCC3)nc3sc4c(c23)CCC4)ccc1F -12.9% [at 0.135 µM, 100% = signal doubled over neutral wells], C=CCc1ccccc1Oc1cc(OC)nc(N)n1 -22% [at 1.2 µM, 100% = signal doubled over neutral wells], COc1ccc(CCNC(=O)C(=O)c2c(C)n(C)c3ccccc23)cc1OC -13.8% [at 1.2 µM, 100% = signal doubled over neutral wells], CCC(C)c1ccccc1OCCn1ccnc1 (stereo unspecified) 16.6% [at 0.005 µM, 100% = signal doubled over neutral wells], COc1ccc(OCCCCN(C)Cc2ccccc2)cc1 -18.5% [at 1.2 µM, 100% = signal doubled over neutral wells], O=C(N/N=C/c1ccc2c(c1)OCO2)c1ccc(Cl)cc1Cl -37.2%, CCC(=O)Nc1sc(Cc2ccc3c(c2)OCO3)c(C)c1C(N)=O -24.2% [at 0.0016 µM, 100% = signal doubled over neutral wells], O=C(Nc1ccc(F)cc1)c1cccnc1Oc1ccccc1 21.8%, CC(C)CCN1CC(O)=C(c2nc(-c3ccc(Cl)cc3)cs2)C1=N -11.3% [at 0.005 µM, 100% = signal doubled over neutral wells], CCCn1c(C)cc(C)c(C#N)c1=O -11.7% [at 1.2 µM, 100% = signal doubled over neutral wells], O=C(O)CC(CC(=O)Nc1ccc(C(=O)O)cc1)c1ccccc1 (stereo unspecified) 11.8% [at 3.8 µM, 100% = signal doubled over neutral wells], CCNc1nc(Oc2ccc(C#N)cc2)cc(C(F)(F)F)n1 -19% [at 0.135 µM, 100% = signal doubled over neutral wells], O=S(=O)(NCc1ccccc1)c1ccc(-n2cccn2)cc1 32% [at 0.135 µM, 100% = signal doubled over neutral wells], Cc1ccc2c(c1)N(C(C)C(=O)NCc1cccs1)C(=O)CO2 (stereo unspecified) 15.9% [at 0.42 µM, 100% = signal doubled over neutral wells], CN1CCCC1CCNC1C2CC3CC(C2)CC1C3 (stereo unspecified) -20.8% [at 0.135 µM, 100% = signal doubled over neutral wells], Cc1ccc(-n2nc3c(c2NC(=O)C2CC2)CS(=O)(=O)C3)cc1 -19.6% [at 0.005 µM, 100% = signal doubled over neutral wells], CC(C)CN(C(=O)C1CCCCC1)C1CCS(=O)(=O)C1 (stereo unspecified) -14.6% [at 3.8 µM, 100% = signal doubled over neutral wells], CC1CCC(NC(=O)C2COc3ccccc3O2)CC1 (stereo unspecified) -17.3% [at 0.135 µM, 100% = signal doubled over neutral wells], O=C(O)C1Cc2c([nH]c3ccccc23)C(c2ccc3c(c2)OCO3)N1 (stereo unspecified) 27.5% [at 0.015 µM, 100% = signal doubled over neutral wells], CC(=O)N1CCN(c2nc(-c3cccs3)nc3ccccc23)CC1 40.4% [at 11 µM, 100% = signal doubled over neutral wells], Cc1nn(-c2ccccc2)c2nc(C(F)F)cc(C(F)F)c12 13.6%, COc1ccc(-c2cnc(N)nc2-c2ccc(OC)cc2)cc1 20.9% [at 11 µM, 100% = signal doubled over neutral wells], Cc1cccn2cc(CCNS(=O)(=O)c3cccs3)nc12 -22.2% [at 0.42 µM, 100% = signal doubled over neutral wells], Cc1cc(OCC(O)CNC(C)c2ccccc2)ccc1C(C)C (stereo unspecified) 327%, COc1ccccc1C(C)NS(=O)(=O)c1ccc(Cl)nc1 (stereo unspecified) 15.6% [at 3.8 µM, 100% = signal doubled over neutral wells], Cc1cn(CC(C)C)c(=O)n(-c2ccccc2)c1=O 12.2%, Cc1cccc2nc(-c3ccco3)c(Nc3ccccc3)n12 -25.5%, COc1ccc(N2CC(C(=O)N3CCc4ccccc43)CC2=O)cc1 (stereo unspecified) -12.5% [at 0.0016 µM, 100% = signal doubled over neutral wells], COc1ccc(-c2[nH]c3ccccc3c2SCCN)cc1 -28.1%, O=c1c(C(c2ccccc2)c2c(O)sc3ccccc3c2=O)c(O)sc2ccccc12 19.2%, CCCCc1[nH]c(=O)c(C#N)c2c1CCCC2 16.7%, Cc1c(OCC(=O)NCc2ccccn2)ccc2c3c(c(=O)oc12)CCCC3 27.3%, NNc1nc(-c2ccccc2)c2ccccc2n1 -19.6% [at 0.046 µM, 100% = signal doubled over neutral wells], CCn1c(=O)[nH]c(=O)c2c(N)c(C(=O)c3cc(F)ccc3F)sc21 27.3%, COC(=O)N1CCCCC1c1cc(C(=O)NCc2ccc(Cl)c(Cl)c2)no1 (stereo unspecified) -38.9%, CC(C)COc1ccc(Br)cc1CNC(C)(C)C -18.4% [at 11 µM, 100% = signal doubled over neutral wells], COCCN1Cc2cccc(C(=O)NCc3ccccc3OC)c2C1=O -20% [at 0.0016 µM, 100% = signal doubled over neutral wells], CSc1ccc(/C=N/N(C)S(=O)(=O)c2ccc(C)cc2)cc1 -22.1%, Cc1ccc(S(=O)(=O)/N=C2\CN(C)C(=O)N2C)cc1 -21.8% [at 3.8 µM, 100% = signal doubled over neutral wells], CCCc1nc(-c2cc3cc(C)ccc3[nH]c2=O)no1 -13.2% [at 1.2 µM, 100% = signal doubled over neutral wells]
